Assay outcomes from PubChem.
TDP1 cell CPT – DT40-hTDP1 cell growth loss with CPT; chicken DT40 Tdp1-/-;hTDP1 cells + 20 nM CPT, ATP luminescence, 48 h; Potency, µM (doses to about 46.2 µM), inactives show top-dose activity change, negative = growth inhibition, hits mostly inhibitors; 420,000 compounds, 12% hits; note: % is set by controls: 0 for no effect and ±100 for the full control effect; nearly all actives have a fitted effect of over 55% in size
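Chicken DT40 Tdp1-/- cells complemented with human TDP1, 400 cells/well, exposed to compounds plus 20 nM camptothecin for at least 48 h at 37 C; viability read as ATP content by CellTiter-Glo luminescence.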
HT1080 IDH1KD tx – HT-1080 IDH1 knockdown cell toxicity (counter line). HT-1080 IDH1 knockdown viability, ATP luminescence, 48 h. Potency, µM (highest dose often 46.1 µM), without a hit: at the highest dose activity, negative = toxicity, most hits filed as cytotoxic. 360,000 compounds, 2% hits;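 note: 0% = DMSO wells and -100% = cell-free medium wells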
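Luminescent ATP read-out (CellTiter-Glo, 10 min at room temperature) after 48 h compound exposure at 37 °C gave viability of IDH1-knockdown HT-1080 cells. Activity was normalised to DMSO and cell-free wells, then fitted as concentration-response curves.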
HepG2 tox – HepG2 cytotoxicity, counter-screen for TGF-b inhibitors. HepG2 CAGA-GFP viability, ATP luminescence, 18 h. Potency, µM (highest dose often 46.1 µM), for the others: top-dose activity change, negative = cytotoxicity, hits mostly cytotoxic. 410,000 compounds, 0.76% hits. AID 588856
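CellTiter-Glo luminescence gave cytotoxicity after 18 hours at 37 degrees C. The cells were HepG2 CAGA-GFP in 1% FBS DMEM, stimulated with 500 pg/mL TGF-beta after compound addition. %Activity was normalised to no-cell wells (complete cell-killing) and DMSO (no toxicity), and curves were fitted and classified.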
HT1080-NT tox – kills 2HG-producing HT-1080-NT fibrosarcoma cells. HT-1080-NT fibrosarcoma viability, CellTiter-Glo ATP luminescence, 48 h. Potency, µM (highest dose often 46.1 µM), for inactives: at the highest dose activity, negative = less viability, hits mostly cytotoxic. 360,000 compounds, 1.6% hits;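 note: NT is the 2HG producing partner of a matched IDH1 knockdown line; 0% = DMSO-treated cells and -100% = media-only wells without cells; nearly all actives have a fitted effect of over 55% in size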
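Read-out is CellTiter-Glo luminescence after 10 minutes at room temperature, following 48 hours' compound treatment of HT-1080-NT cells (750 cells/well, RPMI, 5% FBS, 37 degrees C).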
DT40 TDP1 no CPT – qHTS for Inhibitors of human tyrosyl-DNA phosphodiesterase 1 (TDP1): qHTS in cells in absence of CPT. DT40 Tdp1-/- hTDP1 cells, no CPT, ATP luminescence, 48 h. Potency, µM (series often up to 46.2 µM), inactives show at the highest dose activity change, negative = growth inhibition, most hits filed as inhibitors. 420,000 compounds, 15% hits; note: % is set by controls: 0 for no effect and ±100 for the full control effect; nearly all actives have a fitted effect of over 55% in size
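DT40 Tdp1-/-;hTDP1 cells, no CPT (DMSO vehicle only), 400 cells/well; compounds pin-transferred; ≥48 hr, 37 °C; CellTiter-Glo 30 min RT dark, luminescence read.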
TGFb SMAD3 inh – inhibitors of TGF-b signaling; HepG2 CAGA-GFP TGF-b/SMAD3 reporter, GFP fluorescence, 18 h; TGF-beta stimulated, 500 pg/mL final; Potency, µM (series often up to 46.1 µM), for the others: at the top dose activity, negative = inhibition, usual class: inhibitors; 410,000 compounds, 1.2% hits; AID 588855; note: % is set by controls: 0 for no effect and ±100 for the full control effect; nearly all actives have a fitted effect of over 65% in size
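Per well, imaged GFP fluorescence of HEPG2 CAGA-GFP cells gives the signal; cells get compound, then TGF-beta (500 pg/mL final), 18 h at 37 degrees C; %Activity versus -TGF-beta and +DMSO controls.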
* marks the source's active call; other numbers are inactive results; ? = inconclusive; / = no result given; [ ] = another dose, or the depositor's remark. An excerpt weighted towards active compounds, which were near 17% of everything screened. Calls come from the whole dose curve; as a rule, active = well fitted curve in the direction sought with a large enough effect; inconclusive = small, poorly fitted or top-dose-only effect, or another doubt; inactive = no such curve, though single readings can be large; an effect the other way counts as inactive or inconclusive. Potency is the fitted concentration of half-maximal effect.

SMILES	TDP1 cell CPT	HT1080 IDH1KD tx	HepG2 tox	HT1080-NT tox	DT40 TDP1 no CPT	TGFb SMAD3 inh
Cc1cccc(N(CC(=O)NC2CCCCC2)C(=O)c2csnn2)c1	-0.2%	5.4%	0.5%	15.2%	-14.9%	0.1%
Cc1ccc(-n2c(SCC(N)=O)nc3c([nH]c4ccccc43)c2=O)cc1	14.6µM*	-20.1%	-20.0%	-15.7%	25.9µM*	-12.3%
FC(F)(F)c1cccc(-c2ccc(/C=N/Nc3nncc(-c4ccccc4)n3)o2)c1	?	5.4%	-6.0%	4.5%	9.2µM*	-3.7%
CC(=O)N1CCN(C(=S)c2ccc(-c3ccc(Cl)cc3)o2)CC1	?	-10.3%	0.9%	-11.7%	25.9µM*	-17.6%
Cc1ccc(Cn2c(C(=O)O)c(CNC3CCCCCC3)c3ccc(C)cc32)cc1	4.3%	/	-5.0%	/	-18.3%	?
Cc1[nH]c(=O)[nH]c(=O)c1S(=O)(=O)Nc1cccc(C(F)(F)F)c1	-1.8%	3.1%	-2.4%	4.2%	10.6%	-2.2%
COc1ccc(NC(=O)C2CCCN2S(=O)(=O)c2ccc3c(c2)CC(C)N3C(C)=O)cc1OC (centres undefined)	?	10.0%	-0.3%	15.1%	0.3%	3.0%
Cc1ccc(-n2c(=O)[nH]c3c(C(N)=O)nc(-c4ccc(C)o4)nc32)cc1	9.2µM*	?	-87.4%	-20.1%	13µM*	?
CCOc1ccccc1CNC(=O)CC(C)n1ccc(C)n1 (centres undefined)	-0.1%	/	-30.0%	/	-9.6%	-7.0%
O=C(COC(=O)c1cccs1)Nc1cccc(S(=O)(=O)N2CCOCC2)c1	0.8%	17.2%	13.7%	6.8%	1.9%	-2.4%
CCOC(=O)c1c(NC(=O)C2=C(C)NC(=S)NC2c2ccc(C)cc2)sc(C)c1C (centres undefined)	?	-29.6%	25.5%	?	13µM*	6.3%
COc1ccccc1/C=C/C(=O)OCC(=O)Nc1ccc2c(c1)OCCO2	2.1%	-2.5%	5.5%	-0.1%	4.1%	25.3%
CC1=CC(=C(C#N)c2nc3ccccc3s2)C=C(C)N1c1ccc(F)cc1	?	15.4%	1.0%	5.8%	?	?
CCOc1ccccc1N(C)C(=O)c1nn(-c2ccc(OC)cc2OC)c(=O)c2ccccc12	-28.9%	12.9%	3.8%	12.1%	?	13.5%
CCOc1ccc(NS(=O)(=O)c2ccc(C(=O)NCc3ccncc3)cc2)cc1	?	1.1%	-0.5%	-0.5%	13µM*	6.6%
Cc1c(NC(=S)N/N=C/c2ccc(N(C)C)cc2)c(=O)n(-c2ccccc2)n1C	16.4µM*	-14.0%	14.1%	-9.8%	?	-0.2%
N#C/C(=C\C=C\c1ccccc1[N+](=O)[O-])C(=O)NC1CCCCC1	9.2µM*	5.2%	-30.2%	4.4%	9.2µM*	?
C=CCn1c(O)c(N=Nc2ccccc2C)c2ccccc21	18.4µM*	-11.0%	-5.2%	-7.9%	?	8.0%
CCc1nn2c(=O)cc(COC(=O)c3ccc(NC(=O)COc4ccccc4C)cc3)nc2s1	12.1%	/	0.2%	/	-23.8%	-2.1%
NC(=O)CC1Nc2cccc3cccc(c23)NC1=O (centres undefined)	16.8%	-0.1%	-17.6%	-5.1%	1.7%	?
COc1ccc(N2CCN(CCCNC(=O)c3ccc(CS(=O)(=O)c4ccc(Cl)cc4)o3)CC2)cc1	?	-2.2%	9.1%	-2.9%	20.6µM*	-13.9%
CN(C)c1ccc(N2[C@@H](CC(=O)O)c3cc(C(F)(F)F)ccc3S2(=O)=O)cc1	?	2.4%	-35.3%	-1.6%	?	-22.5%
Cc1ccc(C)c(OCC(=O)NCC(c2ccco2)N2CCCCC2)c1 (centres undefined)	?	-13.3%	-19.7%	7.3%	?	-12.4%
CCCOc1ncnc2c1[nH]c1ccccc12	23.1µM*	?	-32.7%	-19.9%	20.6µM*	-24.9%
CC(C)(CN1CCNCC1)NS(=O)(=O)c1ccc(Cl)cc1	23.1µM*	?	25.1µM*	-3.5%[9.24 µM]	?	?
SMILES	TDP1 cell CPT	HT1080 IDH1KD tx	HepG2 tox	HT1080-NT tox	DT40 TDP1 no CPT	TGFb SMAD3 inh
Nc1nc(Nc2ccccc2)nc2c1ncn2[C@@H]1O[C@@H](CO)[C@H](O)[C@H]1O	10.6%	/	/	/	6.0%	/
CCN(CC)c1ccc(-c2nn3c(-c4n[nH]c5c4CCC5)nnc3s2)cc1	0.92µM*	2.31µM*	-66.8%	1.46µM*	0.651µM*	?
COC(=O)c1ccc(NC(=O)CC2C(=O)N(c3ccccc3)C(=O)N2Cc2ccco2)cc1 (centres undefined)	?	/	-20.0%	/	-39.6%	-3.4%
Cc1ccc(S(=O)(=O)N2CCCC2C(=O)OCc2ccco2)cc1 (centres undefined)	14.6µM*	?	-0.4%	-4.4%	20.6µM*	-9.0%
CC(=O)N1CCN(c2ccc([N+](=O)[O-])c(-n3nc(C)cc3C)c2)CC1	-6.3%	16.0%	-0.4%	11.7%	-2.9%	22.6%
COc1ccc(C(C)=O)cc1COC(=O)c1c(C)noc1C	?	-28.1%	0.6%	-27.4%	14.6µM*	10.2%
Cc1nc(C(=O)Nc2ccccc2Cl)cc2c1[nH]c1ccccc12	?	-18.2%	7.1%	-19.1%	6.51µM*	-2.6%
CC(C)CNC(=O)Cn1c(=O)c2c(ncn2CC(C)C)n(Cc2ccccc2)c1=O	-13.5%	4.2%	-1.7%	-9.6%	12.1%	1.9%
O=C(Nc1ccncc1)C1CCN(S(=O)(=O)c2cccc(C(F)(F)F)c2)CC1	?	-0.7%	-12.7%	-4.0%	?	-17.2%
COc1cccc(-c2ccc3c(N)c(C(=O)Nc4cc(F)ccc4F)sc3n2)c1	?	/	1.1%	/	?	11.3%
COc1ccccc1OCCCCN1CCC(C)CC1	3.0%	5.6%	0.7%	15.8%	-3.9%	5.2%
c1cc2c3c(c1)c1c(n3CCNC2)CCCC1	?	/	/	/	23.7µM*	/
CC(C)(C)[C@H]1CCC(=O)N([C@H](CSc2ccc(Br)cc2)Cc2ccccc2)CC1	18.4µM*	-8.0%	-45.2%	-2.3%	14.1µM*	36.1%
